High-throughput results as filed in PubChem.
tim10-1 inh: growth inhibitors of tim10-1 mutant yeast, primary screen, luminescence, uHTS; S. cerevisiae tim10-1 ts strain growth, BacTiter-Glo, 24 h; inhibition, % at 20 µM; 2.2% of 330,000 active;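 active = inhibition of at least 40%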;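 also: mutant grown at 25 °C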
PfHsp90 set2: growth inhibition of PfHsp90-expressing yeast, primary screen, antimalarial PfHsp90 inhibitor project, S. cerevisiae, BacTiter-Glo luminescence, single point, set 2; BacTiter-Glo ATP, 48 h; yeast lacking PDR1 and PDR3 efflux regulators; inhibition, % at 9.4 µM; 0.32% of 310,000 active; AID 504621, 2011;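 active = every replicate shows inhibition above about 80%, whatever the replicate mean, limit read from the data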
SKKanGAS inh: S. pyogenes SKKanGAS growth inhibitors in kanamycin, primary screen, streptokinase expression inhibitor project, SKKanGAS strain, BacTiter-Glo luminescence; AID 1662, 2009; 6 h; 1.3% of 300,000 active; inhibition, % at 7.5 µM;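 active = mean replicate score, as percent of positive control median, at least 50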;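 also: strain carries kanamycin resistance gene driven by streptokinase promoter and grows in 40 µg/ml kanamycin; loss of luminescence reflects streptokinase promoter inhibition or plain growth inhibition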
tim23-1 inh: growth inhibitors of tim23-1 mutant yeast, primary screen, luminescence, uHTS. S. cerevisiae tim23-1 growth, BacTiter-Glo luminescence, 24 h. inhibition, % at 20 µM. 1.3% of 330,000 active. AID 463212, 2010;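 active = growth inhibition of the mutant yeast at or above 50%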;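 also: temperature-sensitive mutant grown at 25 °C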
TIM10 inh: growth inhibitors of isogenic TIM10 control yeast, primary screen, counter-screen for tim10-1 yeast inhibitor project, luminescence, uHTS; S. cerevisiae TIM10 strain growth, BacTiter-Glo luminescence, 24 h; inhibition, % at 10 µM; 1.4% of 330,000 active; AID 463195, 2010;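 active = inhibition of 40% or more at the single tested concentration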;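 also: wild-type TIM10 isogenic control strain grown at permissive 25 °C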
tim10-1 confirm: growth inhibitors of tim10-1 mutant yeast, confirmation, single concentration, luminescence, S. cerevisiae; shares compounds with tim10-1 inh; S. cerevisiae tim10-1 ts strain growth, BacTiter-Glo, 24 h; inhibition, % at 20 µM; 56% of 7,400 active;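 active = inhibition of yeast growth at or above a set limit in either of two repeat tests at 20 µM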;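 also: tim10-1 mutant grown at permissive 25 °C to find synthetic lethal compounds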
A number is an active result; - = inactive; . = no result shown. The list is not random: actives were taken first. Their share in the collection is about 4.4%.

SMILES	tim10-1 inh	PfHsp90 set2	SKKanGAS inh	tim23-1 inh	TIM10 inh	tim10-1 confirm
CN(C)S(=O)(=O)c1cccc(-c2cn3ccccc3n2)c1	-	-	-	-	-	.
CCN(CC)S(=O)(=O)c1ccc(NC(=O)C2CC(=O)N(c3ccc4c(c3)OCCO4)C2)cc1 (stereo not drawn)	.	-	.	.	.	.
CCC(C)Sc1ccc(-c2nc3ccc(C)cn3c2NC2CCCCC2)cc1 (stereo not drawn)	-	.	-	-	-	.
CC(C(=O)NCc1ccc(Cl)cc1)n1cccc1C(=O)c1ccccc1 (stereo not drawn)	41	-	-	-	-	-
Cc1cccc(CN2C(=O)/C(=C\c3ccc(C(=O)NCCN4CCOCC4)cc3)Sc3ccccc32)c1	42.0	-	-	-	-	-
O=C(Nc1cccc(-c2cccc(F)c2)c1)C1CCN(C2CCOCC2)CC1	43.0	-	-	-	-	-
CCOC(=O)c1c(-c2ccccc2)csc1NC(=S)NC	42	-	-	-	-	38
Cc1[nH]c(-c2ccc(F)cc2)cc1C(=O)N1CCN(c2ccccc2F)CC1	47	-	-	-	-	40
COc1ccccc1C1=Nn2c(nnc2C2CCCCC2)SC1	44	-	.	-	-	-
CC(C)(C)C1CCc2onc(C(=O)Nc3ccc4c(c3)OCO4)c2C1 (stereo not drawn)	-	-	-	-	-	.
CC1C(=O)NN=C1C(=O)N/N=C\C(Br)=C\c1ccccc1 (stereo not drawn)	-	-	-	-	-	.
CC(C)(C)NC(=O)Nc1ccc(F)c(Cl)c1	46	-	-	-	-	44
COc1ccc(C(C#N)Nc2ccccc2)cc1 (stereo not drawn)	-	.	-	-	-	.
COc1ccc(CC(=O)NC(=S)Nc2cccc(CO)c2)cc1	-	.	-	-	-	.
CC1CC(C)(C)NC(=S)N1CCCC(=O)Nc1ccc(Cl)cc1 (stereo not drawn)	-	-	-	-	-	.
N#Cc1c(-n2cccc2/C=N/O)sc2c1CCCC2	41	-	-	-	-	43
c1ccc(Cn2nnc3c(N4CCC5(CC4)OCCO5)ncnc32)cc1	42.1	-	-	-	-	-
Cc1ccc(C(=O)OCN2C(=O)c3ccccc3C2=O)c(O)c1	-	-	-	-	-	.
O=c1oc2c(CN3CCOCC3)c(O)c(Cl)cc2c2c1CCCC2	-	-	-	-	-	.
COc1ccc(CN2C(=O)c3c(c(C)n(C)c3C)C2C(=O)NC2CCC(C)CC2)cc1 (stereo not drawn)	42	.	-	-	-	-
CCc1cc(=S)n2c([nH]c3ccccc32)c1C#N	-	-	-	-	-	.
Cc1ccc(C(C)C)cc1C(=O)CC1(O)C(=O)N(C)c2ccccc21 (stereo not drawn)	42	-	-	-	-	32
Oc1ccc(CN2CCC(Cc3ccccc3)CC2)c2cccnc12	-	.	-	-	-	.
COc1ccc(NC(=O)c2cccs2)cc1	-	-	-	-	-	.
COc1ccc(-c2nc3n(c(=O)c2C#N)CCCS3)cc1	-	-	-	-	-	.
SMILES	tim10-1 inh	PfHsp90 set2	SKKanGAS inh	tim23-1 inh	TIM10 inh	tim10-1 confirm
O=C1/C(=C/c2cccnc2)SC(=S)N1N1CCOCC1	51.6	-	-	-	-	40.1
O=C(Cc1ccccc1[N+](=O)[O-])OCC(=O)c1c[nH]c2ccccc12	-	-	-	-	-	.
N#CC1(NC(=O)COc2cccnc2[N+](=O)[O-])CCCCC1	-	-	.	-	-	.
Brc1ccc(-c2cn3c(n2)CCc2ccc4cccnc4c2-3)cc1	46.5	-	75.9	-	-	31.6
Clc1ccc(-n2nnnc2CN2CCOCC2)cc1Cl	-	-	-	-	-	.
Cc1ccc(CNC(=O)C2CC3Cn4c(nc5ccccc54)C3N2C)o1 (stereo not drawn)	-	-	-	-	-	.
C=C(C)COc1ccc(-c2n[nH]c(C)c2Oc2ccccc2OC)c(O)c1	-	-	-	-	-	.
Fc1ccc(C2CC(c3ccccc3)n3ncnc3N2)cc1 (stereo not drawn)	-	-	-	-	-	.
COc1ccc(CCNC(=O)c2cc(-c3ccc(Cl)c(Cl)c3)oc2C)cc1	40.5	-	52.8	-	-	35.6
